Measurements from PubChem BioAssay AID493168 (National Center for Advancing Translational Sciences (NCATS), 2011).
Results filed as inconclusive are left out. Where a call stands in place of a potency, no number is given. Activity calls are given as the source filed them. The call rests on the fitted dose curve; in most records, active means well fitted inhibition curve with a large enough effect; inconclusive means small, poorly fitted or top-dose-only effect, or effect the other way; inactive means flat fitted curve, though single readings scatter.
Further: nearly all actives have a fitted effect of over 55% in size.
Potency means the concentration at half of the fitted maximal effect.

The molecules below were run against Ubiquitin carboxyl-terminal hydrolase 2 (Homo sapiens) (UniProt O75604) (assay: Confirmation Assay for Inhibitors of Ubiquitin-specific Protease USP2a Using CHOP2 as the Reporter). Conditions: USP2 core, Ub-CHOP2 coupled reporter fluorescence; series mostly up to 38.3 µM.
Sequence of Ubiquitin carboxyl-terminal hydrolase 2 (Homo sapiens) (O75604 whole entry, looked up): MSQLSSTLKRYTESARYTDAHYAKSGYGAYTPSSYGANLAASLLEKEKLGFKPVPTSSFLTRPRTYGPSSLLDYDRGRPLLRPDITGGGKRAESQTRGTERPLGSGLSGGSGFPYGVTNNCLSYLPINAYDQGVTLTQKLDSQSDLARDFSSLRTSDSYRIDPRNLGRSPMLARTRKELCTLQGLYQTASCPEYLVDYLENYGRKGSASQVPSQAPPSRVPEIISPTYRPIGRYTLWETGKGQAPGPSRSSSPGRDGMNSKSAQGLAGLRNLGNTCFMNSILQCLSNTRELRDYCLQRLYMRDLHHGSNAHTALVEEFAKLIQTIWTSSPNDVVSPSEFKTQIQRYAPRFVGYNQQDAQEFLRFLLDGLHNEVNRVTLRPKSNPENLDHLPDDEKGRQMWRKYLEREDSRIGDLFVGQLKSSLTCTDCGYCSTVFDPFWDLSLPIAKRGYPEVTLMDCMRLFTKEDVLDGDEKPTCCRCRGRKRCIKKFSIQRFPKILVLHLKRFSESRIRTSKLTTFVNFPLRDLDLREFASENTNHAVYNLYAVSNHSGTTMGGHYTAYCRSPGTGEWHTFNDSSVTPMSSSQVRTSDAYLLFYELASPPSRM
How it was run: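 USP2 core (10 nM final) was preincubated with compound for 30 min at RT in Tris-HCl pH 8.0, CaCl2, beta-mercaptoethanol, CHAPS. Ub-CHOP2 and reporter substrate (25 nM final each) were added, and fluorescence (Ex 485/Em 531 nm) was read after 60 min.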
For CC(C)OCCCNC(=O)CN1C(=O)CC(C)(C)S(=O)(=O)c2ccccc21, the Potency was “inactive”.
With C=CCn1c(N)c(C(=O)NCc2cccnc2)sc1=S the Potency was “inactive”.
COCCn1nnnc1CN(CCc1ccccc1)Cc1cc2ccc(C)cc2[nH]c1=O was tested, and the Potency was “inactive”.
COC(=O)CCC/C=C1/SCC(NC(=O)c2ccccc2)C1=O (centres undefined) was tested, and the Potency was “inactive”.
With CC(C)(C)c1cc(Br)ccc1OCC(=O)Nc1ncn[nH]1 the Potency was “inactive”.
COc1cc(/C=C/C(=O)OCC(=O)NC(=O)NCc2ccco2)ccc1OC(F)F was tested, and the Potency was “inactive”.
Cc1cc(C)cc(NC(=O)CSc2nc3c(c(=O)[nH]2)CN(Cc2ccc(F)cc2)CC3)c1 was tested, and the Potency was “inactive”.
With Nc1cc(N)nc(SCC(=O)N2CCCCC2)n1 the Potency was “inactive”.
For Cc1nc(N(C)C)c2sc(=S)n(C)c2n1, the Potency was “inactive”.
For O=C(CSc1nc2ccccc2s1)NCCCN1CCOCC1, the Potency was “inactive”.
With Cc1ccc(C=Nc2ccccc2C(N)=O)cc1 the Potency was “inactive”.
With Cc1ccc(C)c(S(=O)(=O)c2c(N)n(/N=C/c3ccco3)c3nc4ccccc4nc23)c1 the Potency was “inactive”.
With Cc1ccc(SCC(=O)Nc2ccc(C(=O)Nc3ccc(O)cc3)cc2)cc1 the Potency was “inactive”.
CN(C)c1ccc(/C=C(/NC(=O)c2ccccc2)C(=O)N/N=C/c2ccc([N+](=O)[O-])c(O)c2)cc1 was tested, and the Potency was “inactive”.
O=C(c1ccco1)N1CCN(C(c2cccs2)c2sc3ncnn3c2O)CC1 (centres undefined) was tested, and the Potency was “inactive”.
With COc1cc(OC)cc(-c2c(C#Cc3ccsc3)c3cc(-c4ccc(OC)c(OC)c4)ccc3n2C)c1 the Potency was “inactive”.
In the case of O=C(CSc1ccc(Br)c2cccc(Cl)c12)Nc1ccc(S(=O)(=O)Nc2nccs2)cc1, the Potency is reported as 9.27 µM (active).
CN1CCN(S(=O)(=O)c2ccc(N3CCN(S(=O)(=O)/C=C/c4ccccc4)CC3)nc2)CC1 was tested, and the Potency was “inactive”.
CCOC(=O)N1CCN(C(=O)CN(c2cccc(C)c2)S(=O)(=O)c2ccccc2)CC1 was tested, and the Potency was “inactive”.
In the case of N#CCC(=O)Nc1ccc(C(=O)OCC(=O)NCc2ccc3c(c2)OCO3)cc1, the Potency is reported as “inactive”.
With COC(=O)c1cc2sc(Cl)cc2n1Cc1nc(-c2ccccc2)oc1C the Potency was “inactive”.
In the case of N#CNC(=Nc1cccc(F)c1)SCc1cccc(F)c1, the Potency is reported as “inactive”.
For CCN(CC)S(=O)(=O)c1ccc(-c2nnc(SCC(=O)Nc3ccc4c(c3)OCO4)o2)cc1, the Potency was “inactive”.
CC(=O)N1c2c(cc(Br)cc2S(=O)(=O)NCc2cccnc2)CC1C (centres undefined) was tested, and the Potency was “inactive”.
NC(=O)c1ncc(C(F)(F)F)cc1Oc1cccc(F)c1 was tested, and the Potency was “inactive”.
FC(F)Sc1ccc(NC(=S)NC2CCCCC2)cc1 was tested, and the Potency was “inactive”.
COc1ccccc1N1CCN(c2cc(C)nc3nc(C)nn23)CC1 was tested, and the Potency was “inactive”.
In the case of COc1cc(C(=O)OCC(=O)Nc2c(F)c(F)c(F)c(F)c2F)cc(OC)c1OC, the Potency is reported as “inactive”.
In the case of O=C(N/C(=C/c1cccnc1)C(=O)N1CCOCC1)c1ccco1, the Potency is reported as “inactive”.
In the case of CCCn1nnc(NC(=O)c2cccc(OCC(C)C)c2)n1, the Potency is reported as “inactive”.
Cc1ccc(C(=O)NCCNS(=O)(=O)c2ccccc2)cc1 was tested, and the Potency was “inactive”.
CC(C)(C)OC(=O)C[C@H]1C/C=C\C[C@H](CC(=O)N(CCO)Cc2ccccc2)C(=O)NC[C@H](c2ccccc2)OC1=O was tested, and the Potency was “inactive”.
With Cc1ccc(C(=O)NCCCc2ccccc2)s1 the Potency was “inactive”.
For COc1ccc(Cl)cc1S(=O)(=O)Nc1cccc(C(=O)O)c1, the Potency was “inactive”.
In the case of Cc1ccc(NC(=O)c2onc(C)c2Cl)cc1, the Potency is reported as “inactive”.
For Cc1ccc(/C(N)=N/OC(=O)Oc2ccccc2)cc1, the Potency was “inactive”.
With CC(C)Cn1c(SCC(N)=O)nnc1-c1cccc(S(=O)(=O)N2CCOCC2)c1 the Potency was “inactive”.
For CC(=O)c1cccc(NC(=O)C(C)OC(=O)c2cc(=O)[nH]c3ccccc23)c1 (centres undefined), the Potency was 6.56 µM (active).
Cc1c(NC(=O)C2CCCN2S(=O)(=O)c2ccc(Cl)cc2)c(=O)n(-c2ccccc2)n1C (centres undefined) was tested, and the Potency was “inactive”.
